Records with an inconclusive call do not appear. Where a call stands in place of a potency, no number is given. The source made the active and inactive calls. The call rests on the fitted dose curve; in most records, active means well fitted curve in the direction sought with a large enough effect; inconclusive means small, poorly fitted or top-dose-only effect, or another doubt; inactive means no such curve, though single readings can be large; an effect the other way counts as inactive or inconclusive. Numbered stars: 1 amine (or outer) side, 2 acyl side, 3 side chain; on linkers, the order of the positions; unused ones are H or OH. Bridge positions count the residues as written; N and C are the ends. Square brackets hold non-standard residues; d marks the D form. Peptide text beside a SMILES is read from it. * marks the point of attachment. ξ: configuration not given here. ΔAla(Z-3-ureido) = NC(=O)N/C=C(\N)C(=O)O; X3 = NC1=NCCC(C(N[*:1])C(=O)[*:2])N1; ξβ3hOrn = NCCCC(N)CC(=O)*; Dap = NC[CH](N)C(=O)O
Target: Luciferin 4-monooxygenase (Photinus pyralis) (UniProt P08659)
Sequence (P08659 whole entry, looked up): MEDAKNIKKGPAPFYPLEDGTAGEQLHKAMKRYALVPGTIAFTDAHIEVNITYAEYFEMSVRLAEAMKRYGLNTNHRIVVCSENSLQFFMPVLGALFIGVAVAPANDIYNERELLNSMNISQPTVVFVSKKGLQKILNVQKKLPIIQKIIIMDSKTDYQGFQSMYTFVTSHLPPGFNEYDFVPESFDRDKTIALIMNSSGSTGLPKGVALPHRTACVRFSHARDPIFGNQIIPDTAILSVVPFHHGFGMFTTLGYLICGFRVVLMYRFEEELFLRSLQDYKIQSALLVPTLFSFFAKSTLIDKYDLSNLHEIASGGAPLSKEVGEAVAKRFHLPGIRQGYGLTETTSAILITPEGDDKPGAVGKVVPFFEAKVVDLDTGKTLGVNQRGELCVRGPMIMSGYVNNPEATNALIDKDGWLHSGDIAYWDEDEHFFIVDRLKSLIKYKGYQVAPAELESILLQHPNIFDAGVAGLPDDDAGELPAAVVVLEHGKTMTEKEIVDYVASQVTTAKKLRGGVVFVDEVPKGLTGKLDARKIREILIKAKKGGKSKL
Assay: Biochemical firefly luciferase enzyme assay for NPC (AID 624030);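 further: purified P. pyralis luciferase at 10 nM with luciferin and ATP substrate; nearly all actives have a fitted effect of over 70% in size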
Conditions: purified P. pyralis luciferase, luminescence, 5 min; series mostly up to 58.6 µM
Outline: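 Direct inhibition of firefly luciferase enzyme (10 nM final, 50 mM Tris Acetate) assessed by luminescence within 5 minutes. Percent activity scaled between DMSO and PTC124 positive control, with concentration-effect curves classified by fit quality and response.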
For `C[C@]12CCC3C(CCC4=CC(=O)CC[C@@H]43)C1CCC2O` (stereo partly specified), the Potency was “inactive”.
For `CC(=O)[C@@]1(O)CC[C@@H]2[C@@H]3CCC4=CC(=O)CC[C@]4(C)[C@]3(F)[C@@H](O)C[C@@]21C`, the Potency was “inactive”.
For `CN1CC[C@]23c4c5ccc(O)c4OC2C(O)C=CC3[C@H]1C5` (stereo partly specified), the Potency was “inactive”.
With `CC(C)=CCN1CC[C@@]2(C)c3cc(O)ccc3C[C@H]1[C@@H]2C` the Potency was “inactive”.
For `C[C@]12CCC3[C@@H](CCC4=CC(=O)CC[C@@]43C)C1CCC2OC(=O)CCc1ccccc1` (stereo partly specified), the Potency was “inactive”.
In the case of `CCC(N)CCc1c[nH]c2ccccc12` (stereo unspecified), the Potency is reported as “inactive”.
In the case of `ClC[C@H]1CO1` (tested in a mixture with another compound), the Potency is reported as “inactive”.
In the case of `C=CCC1(O)CCC2C3CCC4=CC(=O)CCC4=C3C=CC21C` (stereo unspecified), the Potency is reported as “inactive”.
With `Oc1ccc2c3c1O[C@H]1[C@@H](O)C=CC4[C@@H](C2)NCC[C@@]341` (stereo partly specified) the Potency was “inactive”.
For `C[C@]12CCC(=O)C=C1CC[C@H]1C2CC[C@@]2(C)[C@@H]1CC[C@]2(C)O` (stereo partly specified), the Potency was “inactive”.
For `CC12CCC(=O)CC1CCC1C2CCC2(C)C1CCC2(C)O` (stereo unspecified), the Potency was “inactive”.
With `CC1(O)CCC2C3CCC4=CC(=O)CCC4(C)C3(F)C(O)CC21C` (stereo unspecified) the Potency was “inactive”.
In the case of `CCC(=O)O[C@@](Cc1ccccc1)(c1ccccc1)[C@H](C)CN(C)C`, the Potency is reported as “inactive”.
In the case of `CC(N)C(=O)c1ccccc1` (stereo unspecified), the Potency is reported as “inactive”.

Test system: not listed separately
Assay: S16 Schwann cell PMP22 intronic element firefly luciferase assay (AID 624032); further: nearly all actives have a fitted effect of over 30% in size; further: potency means the concentration at half of the fitted maximal effect
Conditions: S16 rat Schwann cells, PMP22 element FLuc, 24 h; series mostly up to 57.5 µM
Outline: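 Luciferase reporter of PMP22 intronic-element expression in stably transfected S16 rat Schwann cells, read by ONE-Glo luminescence after 24 h compound exposure at 37 C. Activity scaled between DMSO (0%) and positive-control PTC124; concentration-effect curves quality-classified.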
With `NC(C(=O)O)[C@@H]1CC(Cl)=NO1` (stereo partly specified) the Potency was 2.56 µM (active).
For `CCCCCCCCCCCCCCCCCC[N+](C)(C)CCC[Si](OC)(OC)OC`, the Potency was 0.572 µM (active).
In the case of `COc1cc(-c2ccc(-[n+]3nc(-c4ccccc4)nn3-c3ccc([N+](=O)[O-])cc3)c(OC)c2)ccc1-[n+]1nc(-c2ccccc2)nn1-c1ccc([N+](=O)[O-])cc1`, the Potency is reported as 14.4 µM (active).
In the case of `C[C@]12C=CC(=O)N[C@@H]1CC[C@@H]1C2CC[C@]2(C)C(C(=O)Nc3cc(C(F)(F)F)ccc3C(F)(F)F)CC[C@@H]12` (stereo partly specified), the Potency is reported as 16.1 µM (active).
For `Cc1ncc(C[n+]2csc(CCOP(=O)(O)O)c2C)c(N)n1`, the Potency was 7.21 µM (active).
In the case of `CNC[C@H](O)c1ccc(OC(=O)C(C)(C)C)c(OC(=O)C(C)(C)C)c1`, the Potency is reported as 0.0098 µM (active).
In the case of `NCCCC(N)CC(=O)NCC1NC(=O)C(CO)NC(=O)C(N)CNC(=O)C(C2CCN=C(N)N2)NC(=O)/C(=C/NC(N)=O)NC1=O` (stereo not drawn) (H-[Dap]S[Dap](ξβ3hOrn)[ΔAla(Z-3-ureido)][X3]; lactam 1-C; configuration not given here), the Potency is reported as “inactive”.
For `NC(=O)Oc1ccc(Cc2ccccc2)cc1`, the Potency was “inactive”.
For `CC1OC(OC2C(O)CC(OC3C(O)CC(OC4CCC5(C)C(CCC6C5CCC5(C)C(C7=CC(=O)OC7)CCC65O)C4)OC3C)OC2C)CC(O)C1O` (stereo unspecified), the Potency was 10.2 µM (active).
In the case of `Cc1cn([C@H]2C[C@H](O)[C@@H](CO)O2)c(=O)[nH]c1=O`, the Potency is reported as “inactive”.
With `C[n+]1c2cc(N)ccc2cc2ccc(N)cc21` the Potency was 1.81 µM (active).
For `CC(=O)NC1[C@H]([C@H](O)[C@H](O)CO)OC(C(=O)O)=C[C@H]1N=C(N)N` (stereo partly specified), the Potency was “inactive”.

Source: PubChem BioAssay (NCATS)
